In PubChem BioAssay (NCATS) one finds outcome data, which are given here for 17 compounds.

Results filed as inconclusive are left out. Calls of active or inactive are those of the source. Calls follow the shape of the dose curve; as a rule, active = well fitted inhibition curve with a large enough effect; inconclusive = small, poorly fitted or top-dose-only effect; inactive = flat fitted curve, though single readings scatter.

This assay concerns HEK293T. The assay can be described thus: qHTS assay to identify novel small-molecules to repurpose for Merkel cell carcinoma treatment (AID 1296009). Also: nearly all actives have a fitted effect of over 60% in size. The conditions noted are these: MCC and control cell lines, CellTiter-Glo viability, 72 h; at 44.8 µM (top of the series) unless noted. Summed up:
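Viability readout: ATP luminescence (CellTiter-Glo) after 72 hr drug exposure at 37 degree celsius. Dose-response format was 8 points for NPC and 11 points for MIPE; data normalized to in-plate controls.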
In the case of `CCN(CCO)CCCC(C)Nc1ccnc2cc(Cl)ccc12` (configuration not stated), the outcome is “inactive [at 4.96 µM]”. Consider `CC1=C(C)C(=O)C(C(CCCCCC(=O)O)c2ccccc2)=C(C)C1=O` (configuration not stated), for which the result was inactive. To `CC(=O)Nc1ccc(O)cc1` belongs “inactive”. As to `Cc1cc2c(s1)Nc1ccccc1N=C2N1CCN(C)CC1`, the call was inactive. Under `CC1=C(C(=O)O)N2C(=O)[C@@H](NC(=O)[C@H](N)C3=CCC=CC3)[C@H]2SC1` stands “inactive”; under `COC(=O)N[C@H](C(=O)N[C@@H](Cc1ccccc1)[C@@H](O)CN(Cc1ccc(-c2ccccn2)cc1)NC(=O)[C@@H](NC(=O)OC)C(C)(C)C)C(C)(C)C`, “inactive”; under `CCC1=C(C)CN(C(=O)NCCc2ccc(S(=O)(=O)NC(=O)NC3CCC(C)CC3)cc2)C1=O` (configuration not stated), “inactive”. With `CN(C)C(=O)COC(=O)Cc1ccc(OC(=O)c2ccc(N=C(N)N)cc2)cc1`, the compound was classed as inactive. Turning to `CC1(C)CCC(C)(C)c2cc(NC(=O)c3ccc(C(=O)O)cc3)ccc21`, the result was inactive. Under `Cc1cc2cc3c(C)cc(=O)oc3c(C)c2o1` stands “inactive”; under `CC(C)[C@H](N)C(=O)OCCOCn1cnc2c(=O)[nH]c(N)nc21`, “inactive”. Take `Clc1ccc(C(Cn2ccnc2)OCc2ccc(Sc3ccccc3)cc2)c(Cl)c1` (configuration not stated): the compound was called inactive.

As to `Cc1ncc([N+](=O)[O-])n1CC(C)O` (configuration not stated), the result was inactive. Under `Cn1c(NCCN(CCO)CCCc2ccc([N+](=O)[O-])cc2)cc(=O)n(C)c1=O` stands “inactive”; under `COc1ccc2cc([C@H](C)C(=O)O)ccc2c1`, “inactive”. With `CS(=O)(=O)OCCCCOS(C)(=O)=O`, the compound was called inactive.

For `COc1ccc(C2(C#N)CCC(C(=O)O)CC2)cc1OC1CCCC1` (configuration not stated), the call was inactive.
